PubChem BioAssay AID1649 (The Scripps Research Institute Molecular Screening Center, 2009)
The list shows a part of the results. A number with no mark means an inactive call. The source made the active and inactive calls. Rule as the data show it: active = activation above about 33%; inactive = the rest.

Assay: NPY-Y2 potentiators or agonists, counter-screen for NPY-Y1 potentiator project, cell-based, fluorescence (AID 1649)
Settings: HEK293-CNG cells, membrane-potential fluorescence (FLIPR), 1536-well; at 3.6 µM; stronger effect = higher value

| SMILES | activation |
| --- | --- |
| O=C(c1cccs1)N1CCN(C(=O)N2CCOCC2)CC1 | -5.13% |
| COC(=O)c1sc(-c2ccc(C(C)(C)C)cc2)cc1NC(=O)/C=C/C(=O)O | 26.2% |
| CSc1nc(-c2ccco2)nn1C(=O)c1ccccc1Cl | 18.9% |
| O=[N+]([O-])c1cc(Cl)cc(/C=N/NC(=S)Nc2cc(S(=O)(=O)N3CCOCC3)ccc2Cl)c1O | 64.8% (active) |
| O=C1/C(=C/c2coc3ccc(O)cc3c2=O)SC(=S)N1c1ccccc1 | 17.4% |
| COC(=O)c1ccc(NC(=O)CN(c2ccc(C)cc2)S(=O)(=O)c2c(C)n[nH]c2C)cc1 | 27.7% |
| Cc1cccc(OCC(O)CN2CCN(CCN3C(=O)c4cccc5cccc(c45)C3=O)CC2)c1C (stereo unspecified) | 49.7% (active) |
| O=C(Nc1ccc2c(c1)CCC2)c1cccc(S(=O)(=O)Nc2ccccc2Cl)c1 | -2.29% |
| COCCn1nnnc1C(c1ccccc1Cl)N1CCN(c2ccccc2OC)CC1 (stereo unspecified) | -5.69% |
| CCn1c2ccccc2c2cc(NC(=O)Nc3ccc([N+](=O)[O-])cc3C)ccc21 | 20.9% |
| CC(=O)c1ccc(NC(=O)C2CC(=O)Nc3nc4ccccc4n32)cc1 (stereo unspecified) | 22.9% |
| CN1C(=O)c2ccccc2C(C(=O)NCCCN2CCCC2)C1c1c[nH]c2ccccc12 (stereo unspecified) | -3.74% |
| Cc1ccccc1NCC(=O)N/N=C\c1ccc([N+](=O)[O-])s1 | 26.6% |
| O=C(Nc1ccccc1C(F)(F)F)c1cc(-c2ccc(O)cc2)on1 | -13.4% |
| CC1=C/C(=N\OS(=O)(=O)c2ccccc2)C=CC1=O | 35.6% (active) |
| N#Cc1ccc(C(=O)Nc2nc(-c3cccs3)c(C(=O)C(F)(F)F)s2)cc1 | -11.7% |
